# Measurements taken from PubChem BioAssay (NCATS).
# “And” between values parts separate entries of the source, which are not always exact repeats. Equal values may be shown once. Inconclusive results are not listed. Where a call stands in place of a potency, no number is given. The source made the active and inactive calls. Unless noted, the call rests on the fitted dose curve; in most records, active means well fitted curve in the direction sought with a large enough effect; inconclusive means small, poorly fitted or top-dose-only effect, or another doubt; inactive means no such curve, though single readings can be large; an effect the other way counts as inactive or inconclusive.
# Experiments:
# [1] = Primary qHTS for small molecule stabilizers of the endoplasmic reticulum resident proteome: Secreted ER Calcium Modulated Protein (SERCaMP) assay (AID 1508630)
# In short: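 GLuc-SERCaMP-expressing SH-SY5Y cells, pretreated 16 h with compound, are challenged with thapsigargin to empty ER calcium stores; after 4 h, coelenterazine is added directly to the medium and luminescence is imaged.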
# [2] = target: Cytochrome P450 2D6 (Homo sapiens) (UniProt P10635); assay: Cytochrome P450 family 2 subfamily D member 6 (CYP2D6) small molecule antagonists: luciferase biochemical (cell-free) qHTS assay (AID 1645840; active means well fitted curve in the direction sought with a large enough effect in the repeat runs; an effect the other way counts as inactive or inconclusive; further: nearly all actives have a fitted effect of over 55% in size; further: potency means the concentration at half of the fitted maximal effect)
# Sequence of Cytochrome P450 2D6 (Homo sapiens) (P10635 whole entry, looked up): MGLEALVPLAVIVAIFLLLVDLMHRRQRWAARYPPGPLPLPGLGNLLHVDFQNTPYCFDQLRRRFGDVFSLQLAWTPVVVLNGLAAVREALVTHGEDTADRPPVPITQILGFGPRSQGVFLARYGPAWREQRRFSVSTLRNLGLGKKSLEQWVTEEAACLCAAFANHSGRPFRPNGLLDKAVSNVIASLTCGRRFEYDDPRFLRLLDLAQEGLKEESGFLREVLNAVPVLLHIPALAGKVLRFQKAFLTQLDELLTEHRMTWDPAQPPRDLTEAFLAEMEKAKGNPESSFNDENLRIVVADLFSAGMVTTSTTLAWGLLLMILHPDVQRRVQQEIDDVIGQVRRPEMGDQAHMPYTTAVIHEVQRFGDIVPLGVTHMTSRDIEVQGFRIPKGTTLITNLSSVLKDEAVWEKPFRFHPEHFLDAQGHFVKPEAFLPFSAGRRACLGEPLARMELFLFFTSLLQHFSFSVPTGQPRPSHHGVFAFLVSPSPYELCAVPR
# In short: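 P450-Glo luminescent screen: recombinant CYP2D6 enzyme–proluciferin substrate mix preincubated with compound 10 min at room temperature, then NADPH regeneration added for 1 h at room temperature. Detection reagent added for 20 min; luciferin light read as relative luminescence units.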
# [3] = target: Cytochrome P450 2C9 (Homo sapiens) (UniProt P11712); assay: Cytochrome P450 family 2 subfamily C member 9 (CYP2C9) small molecule antagonists: luciferase biochemical (cell-free) qHTS assay (AID 1645842; active means well fitted curve in the direction sought with a large enough effect in the repeat runs; an effect the other way counts as inactive or inconclusive; further: nearly all actives have a fitted effect of over 55% in size; further: potency means the concentration at half of the fitted maximal effect)
# Sequence of Cytochrome P450 2C9 (Homo sapiens) (P11712 whole entry, looked up): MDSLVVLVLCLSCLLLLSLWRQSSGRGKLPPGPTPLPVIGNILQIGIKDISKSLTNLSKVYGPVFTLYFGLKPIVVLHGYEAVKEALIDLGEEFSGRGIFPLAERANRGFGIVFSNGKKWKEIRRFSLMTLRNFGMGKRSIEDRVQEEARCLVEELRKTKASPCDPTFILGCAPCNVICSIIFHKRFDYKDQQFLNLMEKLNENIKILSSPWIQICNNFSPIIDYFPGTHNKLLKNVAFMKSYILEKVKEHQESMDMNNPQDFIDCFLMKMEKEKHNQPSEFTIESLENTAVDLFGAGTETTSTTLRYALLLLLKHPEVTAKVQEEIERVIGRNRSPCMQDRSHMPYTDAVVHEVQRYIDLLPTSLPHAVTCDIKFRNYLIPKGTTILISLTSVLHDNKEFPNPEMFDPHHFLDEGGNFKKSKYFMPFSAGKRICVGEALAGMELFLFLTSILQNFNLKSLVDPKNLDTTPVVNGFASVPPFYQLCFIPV
# In short: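 Luminescence, after 20 min with luciferin detection reagent, reflected CYP2C9 turnover during a 1 h NADPH-driven reaction at 37C. Enzyme-substrate mix contained 0.4% bovine serum albumin and was preincubated with compound 10 min at room temperature.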
# [4] = Cytotoxicity counterscreen for inhibitors of SARS-CoV-2 cell entry (AID 1645845; calls by dose curve; further: nearly all actives have a fitted effect of over 50% in size)
# In short: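 48 h compound treatment (after 1 h preincubation), HEK293-ACE2 cells, 37 C/5% CO2; ATP luminescence endpoint; normalized to cell wells and media blanks.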
# [5] = Primary qHTS to identify inhibitors of SARS-CoV-2 cell entry (AID 1645846; calls by dose curve; further: nearly all actives have a fitted effect of over 45% in size); details: activity change, negative = inhibition: at 57.1 µM (top of the series) unless noted
# In short: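 Using luciferase-reporting pseudoviruses carrying Wuhan-Hu-1 spike, the screen tracks entry into stably ACE2-expressing cells over 48 hr. Activity is expressed relative to spike particles versus particles lacking any fusion protein.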
# [6] = Primary qHTS for inhibitors of nuclear receptor binding SET domain protein 2 (NSD2) in an RCH-ACV wild type WT cells (2C) (AID 1645877); further: nearly all actives have a fitted effect of over 70% in size; further: potency means the concentration at half of the fitted maximal effect
# [7] = Primary qHTS for inhibitors of nuclear receptor binding SET domain protein 2 (NSD2) in an isogenic RCH-ACV NSD2 p.E1099K mutant (9B) (AID 1645876); further: nearly all actives have a fitted effect of over 70% in size; further: potency means the concentration at half of the fitted maximal effect
# [8] = target: Catechol O-methyltransferase (Homo sapiens) (UniProt P21964); assay: Confirmatory Screen for Target Class Profiling of Small Molecule Inhibitors of Methyltransferases (AID 1745852; calls by dose curve; further: potency means the concentration at half of the fitted maximal effect); details: MTase-Glo luminescence, SAH detection, recombinant enzyme; measured here: COMT max response; stronger effect = lower value
# Sequence of Catechol O-methyltransferase (Homo sapiens) (P21964 whole entry, looked up): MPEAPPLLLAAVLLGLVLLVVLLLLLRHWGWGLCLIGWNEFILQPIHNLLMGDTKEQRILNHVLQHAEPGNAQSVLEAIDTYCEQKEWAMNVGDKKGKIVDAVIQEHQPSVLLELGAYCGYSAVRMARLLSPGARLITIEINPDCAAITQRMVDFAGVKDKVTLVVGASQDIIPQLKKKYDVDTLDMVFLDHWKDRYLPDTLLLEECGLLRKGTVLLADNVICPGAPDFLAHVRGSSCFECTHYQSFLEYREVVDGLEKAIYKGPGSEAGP
# [9] = target: Guanidinoacetate N-methyltransferase (Homo sapiens) (UniProt Q14353); assay: as above; details: MTase-Glo luminescence, SAH detection, recombinant enzyme; activity change, negative = inhibition: at 57.3 µM (top of the series)
# [10] = target: Nicotinamide N-methyltransferase (Homo sapiens) (UniProt P40261); assay: as above; details: MTase-Glo luminescence, SAH detection, recombinant enzyme; measured here: NNMT max response; stronger effect = lower value
# Sequence of Nicotinamide N-methyltransferase (Homo sapiens) (P40261 whole entry, looked up): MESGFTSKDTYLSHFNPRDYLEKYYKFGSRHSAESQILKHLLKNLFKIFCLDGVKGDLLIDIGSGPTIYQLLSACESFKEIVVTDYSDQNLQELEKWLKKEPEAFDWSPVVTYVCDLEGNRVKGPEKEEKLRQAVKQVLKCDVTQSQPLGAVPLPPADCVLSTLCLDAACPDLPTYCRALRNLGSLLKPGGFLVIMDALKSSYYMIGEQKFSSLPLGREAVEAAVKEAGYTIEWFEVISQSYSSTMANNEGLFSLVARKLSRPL
# [11] = target: Phenylethanolamine N-methyltransferase (Homo sapiens) (UniProt P11086); assay: as above; details: MTase-Glo luminescence, SAH detection, recombinant enzyme; measured here: PNMT max response; stronger effect = lower value
# Sequence of Phenylethanolamine N-methyltransferase (Homo sapiens) (P11086 whole entry, looked up): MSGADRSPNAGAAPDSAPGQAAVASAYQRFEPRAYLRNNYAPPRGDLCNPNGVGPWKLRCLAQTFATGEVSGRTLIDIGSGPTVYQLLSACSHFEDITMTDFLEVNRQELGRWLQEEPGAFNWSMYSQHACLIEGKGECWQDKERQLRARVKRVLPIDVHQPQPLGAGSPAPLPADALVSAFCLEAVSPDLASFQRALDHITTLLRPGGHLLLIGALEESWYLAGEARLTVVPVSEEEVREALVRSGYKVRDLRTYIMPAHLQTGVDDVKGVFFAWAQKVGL
smiles,measurement,setting,value
CCOC(=O)Nc1ccc(NCc2ccc(F)cc2)cc1N,Potency,[1],inactive
same,Potency,[2],19 µM (active)
same,Potency,[3],9.52 µM (active)
same,Potency,[4],inactive
same,"activity change, negative = inhibition",[5],2.18%
same,Potency,[6],inactive
O=C(NCC1CCOCC1)c1cnc(Nc2ccc(Cl)cc2Cl)nc1C(F)(F)F,Potency,[1],inactive
same,Potency,[4],inactive
same,"activity change, negative = inhibition",[5],-4.18%
same,Potency,[7],inactive
CC(C)(O)C(=O)Nc1ccc([N+](=O)[O-])c(C(F)(F)F)c1,Potency,[1],inactive
same,Potency,[4],inactive
CCCCCCCCc1ccc(O)cc1,Potency,[1],inactive
same,Potency,[3],30.1 µM (active)
same,Potency,[7],6.18 µM (active)
COc1ccc(N(C(=O)Oc2c(C)cccc2C)c2ccnc(Nc3ccc(N4CCN(C)CC4)cc3)n2)c(OC)c1,Potency,[1],inactive
same,Potency,[3],21.3 µM (active)
same,Potency,[4],inactive
same,Potency,[5],inactive
same,Potency,[7],4.68 µM (active)
same,Potency,[6],5.25 µM (active)
Cc1[nH]nc2ccc(-c3cncc(OC[C@@H](N)Cc4c[nH]c5ccccc45)c3)cc12,Potency,[1],inactive
same,Potency,[3],0.674 µM (active)
same,"activity change, negative = inhibition",[5],-97.4%
same,Potency,[7],145 nM (active) and 235 nM (active)
same,activity,[8],-31.1%
same,Potency,[9],30.4 µM (active)
same,activity,[10],-70.5%
same,activity,[11],-56.5%
CCCCCCCCCC(CC)c1ccc(S(=O)(=O)O)cc1 (stereo not drawn),Potency,[1],inactive
same,Potency,[3],7.74 µM (active)
COC(=O)[C@@H](N)CCCN=C(N)N[N+](=O)[O-],Potency,[1],inactive
same,Potency,[4],inactive
same,"activity change, negative = inhibition",[5],-1.1%
same,Potency,[7],inactive
CN[C@@H]1Cc2cccc3[nH]c(=O)n(c23)C1,Potency,[1],inactive
same,Potency,[4],inactive
same,"activity change, negative = inhibition",[5],4.06%
same,Potency,[7],inactive
O=C(Oc1ccc([N+](=O)[O-])cc1)N1CCN(Cc2cccc(Oc3ccccc3)c2)CC1,Potency,[1],inactive
same,Potency,[2],2.68 µM (active)
same,Potency,[3],19 µM (active)
same,Potency,[7],inactive
CC(C)N(CCNC(=O)CN1CCCC1=O)C(C)C,Potency,[1],inactive
same,Potency,[2],inactive
same,Potency,[3],inactive
same,Potency,[7],inactive
same,Potency,[6],inactive
